High-throughput results from PubChem BioAssay.
In the library only some 19% were active in any assay of this set; here they are far more common.
HT1080NT lethal = qHTS for induction of synthetic lethality in tumor cells producing 2HG: qHTS for the HT-1080-NT fibrosarcoma cell line | HT-1080-NT fibrosarcoma viability, CellTiter-Glo ATP luminescence, 48 h | Potency, µM (titrated, usually from 46.1 µM), without a hit: top-dose activity, negative = less viability, hits mostly cytotoxic | 360,000 tested, 1.6% active | AID 686970, 2013;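 also: NT is the 2HG producing partner of a matched IDH1 knockdown line; potency is read from the fitted curve at half-maximal effect; 0% = DMSO-treated cells and -100% = media-only wells without cells; nearly all actives have a fitted effect of over 55% in size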
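Viability of the 2HG-overproducing fibrosarcoma line after 48 hours of compound exposure at 37 degrees C was determined by luminescence with CellTiter-Glo, and concentration-effect curves were then fitted and categorized.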
TDP1 cell noCPT = qHTS for Inhibitors of human tyrosyl-DNA phosphodiesterase 1 (TDP1): qHTS in cells in absence of CPT | DT40 Tdp1-/- hTDP1 cells, no CPT, ATP luminescence, 48 h | Potency, µM (titrated, usually from 46.2 µM), inactives show at the top dose activity change, negative = growth inhibition, most hits filed as inhibitors | 420,000 tested, 15% active; also: potency is read from the fitted curve at half-maximal effect; nearly all actives have a fitted effect of over 55% in size
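Chicken DT40 Tdp1-/- cells stably complemented with human TDP1 were seeded at 400 cells/well with DMSO in place of 20 nM camptothecin. After compound pinning, cells grew at least 48 hr at 37 °C; viability read by CellTiter-Glo luminescence.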
HT1080 IDH1KD tx = qHTS for induction of synthetic lethality in tumor cells producing 2HG: qHTS for the HT-1080-IDH1KD cell line. HT-1080 IDH1 knockdown viability, ATP luminescence, 48 h. Potency, µM (series often up to 46.1 µM), inactives show at the top dose activity, negative = toxicity, usual class: cytotoxic. 360,000 tested, 2% active;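 also: potency is read from the fitted curve at half-maximal effect; 0% = DMSO wells and -100% = cell-free medium wells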
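Cytotoxicity counter-line: IDH1KD HT-1080, 48 h, CellTiter-Glo. Curves classed by r2, magnitude and activity.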
IL-1B inflam inh = qHTS for Inhibitors of Inflammasome Signaling: IL-1-beta AlphaLISA Primary Screen; THP-1 LPS/ATP IL-1B secretion, AlphaLISA, 16 h; hits give low values; activity change, % at 57.5 µM; 360,000 tested, 4.7% active; AID 743279, 2014; in the data active = activity change below about -50%; inconclusive = mostly about -30% to -49%
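THP-1 cells pretreated 1 hr with compounds (up to 57.5 uM final), then stimulated with LPS (250 ng/mL final) plus ATP (1.25 mM final); secreted IL-1B measured by AlphaLISA after 16 hr, decreased signal indicating inhibition.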
DT40 TDP1 CPT = qHTS for Inhibitors of human tyrosyl-DNA phosphodiesterase 1 (TDP1): qHTS in cells in presence of CPT; chicken DT40 Tdp1-/-;hTDP1 cells + 20 nM CPT, ATP luminescence, 48 h; Potency, µM (top dose mostly 46.2 µM), without a hit: at the highest dose activity change, negative = growth inhibition, usual class: inhibitors; 420,000 tested, 12% active; AID 686979, 2013; also: potency is read from the fitted curve at half-maximal effect; nearly all actives have a fitted effect of over 55% in size
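Cell growth measured by CellTiter-Glo luminescence after a minimum 48 h, 37 C compound exposure with 20 nM CPT in Tdp1-knockout DT40 cells stably expressing hTDP1, seeded 400/well; qHTS titration format.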
An asterisk follows results filed as active; u = inconclusive; x = no result given; ! = a repeat was not active; [ ] = dose if it differs, or a comment. Unless noted, calls follow the shape of the dose curve; as a rule, active = well fitted curve in the direction sought with a large enough effect; inconclusive = small, poorly fitted or top-dose-only effect, or another doubt; inactive = no such curve, though single readings can be large; an effect the other way counts as inactive or inconclusive. Unless noted, % is scaled to controls: 0 for no effect and ±100 for the full control effect.

SMILES	HT1080NT lethal	TDP1 cell noCPT	HT1080 IDH1KD tx	IL-1B inflam inh	DT40 TDP1 CPT
Cc1nc2ccccc2n1CC(=O)NCc1ccccc1	-16.6%	11.6µM*	-27.8%	2.5	9.2µM*
COc1ccc(C(CC(=O)Nc2ccccn2)N2Cc3ccccc3C2=O)cc1OC (stereo unspecified)	1.6%	-29.5%	8.9%	-2.6	-7.0%
COc1ccc(-n2nc3c(N4CCC(C(=O)N5CCC(C)CC5)CC4)nnc(C)c3c2C)cc1	-14.4%	u	-13.3%	u	u
Cc1ccccc1NC(=O)C1Cc2ccccc2CN1C(=O)OCc1ccccc1 (stereo unspecified)	-1.8%	20.6µM*	-2.2%	-4.7	u
O=C1C=C(c2cccc(Cl)c2O)C[C@@H](c2ccc(Cl)cc2)C1	-17.7%	u	-10.8%	-0.8	u
CCn1c(-c2ccccc2Cl)nn(CC(=O)Nc2ccccc2C)c1=S	4.9%	3.2%	3.8%	2.7	1.6%
COc1ccc2[nH]c(C(=O)Nc3ccc(F)cc3Br)cc2c1	u	-22.5%	-17.4%	x	0.5%
COc1ccc(CCNC(=O)c2cc3c(=O)n4cccc(C)c4nc3n(Cc3ccco3)c2=N)cc1OC	-2.1%	25.9µM*	3.8%	9.8	u
O=C(Nc1ccon1)c1cc2ccccc2oc1=O	18.9%	-8.8%	8.0%	0.0	-29.0%
CCOC(=O)c1cc2c(=O)n3ccccc3nc2n(Cc2ccco2)c1=NC(=O)c1cc(C)cc(C)c1	x	1.16µM*	x	x	1.3µM*
CC(C)CCn1c(=O)c2sccc2n2c(CCCC(=O)NC(C)C)nnc12	x	-7.5%	x	x	-16.0%
COc1ccc(OC)c(NC(=O)C23CC4CC(C2)CC(n2cnc(Br)n2)(C4)C3)c1	-3.0%	10µM*	-16.1%	2.6	11.2µM*
Cn1c(C(=O)N/N=C/c2ccccc2)cc2ccccc21	0.3%	u	6.0%	-5.8	-0.1%
O=C(NCCc1cccc(Cl)c1)c1cc([N+](=O)[O-])ccc1Cl	1.7%	-13.4%	-14.6%	-14.2	2.7%
Cc1ccccc1-c1ccc(CN2C(C(C)C)C(=O)N(Cc3cn(CCC4OCCO4)nn3)CCS2(=O)=O)cc1 (stereo unspecified)	u	18.4µM*	u	-57.0*	u
CCC1CN(S(=O)(=O)c2cc(-c3cc(C)no3)ccc2C)c2cc(Cl)ccc2O1 (stereo unspecified)	x	23.1µM*	x	x	13µM*
CC1=CC2C(CC1=O)C(C)=CCC2C(C)C (stereo unspecified)	x	-6.1%	x	x	0.4%
CC(C)COC(=O)N1CCCCC1c1cc(C(=O)NCc2ccccc2)no1 (stereo unspecified)	5.7%	u	0.7%	-10.3	18.4µM*
CC1(C(=O)Nc2ccc3c(c2)OCCO3)CCN1Cc1ccccc1OC(F)F (stereo unspecified)	4.6%	u	2.3%	10.3	u
COC(=O)c1cc(CNC(=O)c2cccc(C)c2)cc(NC(=O)c2ccncc2)c1	x	-9.3%	x	x	2.3%[9.04 µM]
COC(=O)c1ccc(C(=O)N(Cc2ccccc2)c2ccccc2)cc1	-9.3%	u	-8.8%	11.3	u
Cc1nc(NS(=O)(=O)c2ccc(Cl)s2)c2c3c(sc2n1)CCCC3	u	u	u	43.8	u
Cn1cc(C(=O)N/N=C/c2c(O)ccc3ccccc23)ccc1=O	u	3.66µM*	u	121.7	5.17µM*
Cc1cc(C)c2nc(N3CCC(C(=O)N4CCN(C(=O)c5ccco5)CC4)CC3)sc2c1	-3.5%	14.6µM*	-12.0%	u	u
Cc1noc(NS(=O)(=O)c2ccc(NC(=O)c3cc4ccccc4o3)cc2)c1C	-4.3%	0.1%	6.1%	-27.7	-7.5%
SMILES	HT1080NT lethal	TDP1 cell noCPT	HT1080 IDH1KD tx	IL-1B inflam inh	DT40 TDP1 CPT
COc1ccc(-c2csc(Nc3ccc(S(=O)(=O)Nc4cc(OC)nc(OC)n4)cc3)n2)cc1	-3.8%	-3.2%	-0.9%	-75.2*	1.1%
O=C(NC(=S)Nc1ccccc1N1CCCCC1)c1ccc(-c2cccc([N+](=O)[O-])c2)o1	3.8%	23.1µM*	12.2%	-10.8	u
N#Cc1ccccc1S(=O)(=O)N1CCN(CC(=O)Nc2ccnn2C2CCCC2)CC1	3.8%	-14.6%	1.4%	22.4	-0.7%
COc1cccc(OCC(O)CN2CCC(Cc3ccccc3)CC2)c1 (stereo unspecified)	-19.4%	18.4µM*	-16.7%	u	u
CCOC(=O)c1cc2c(=O)n3ccccc3nc2n(CC2CCCO2)c1=NC(=O)c1cc(C)cc(C)c1 (stereo unspecified)	x	0.0366µM*	x	x	0.164µM*
Fc1ccc2c(c1)c1n[nH]c(=S)nc1n2CCc1ccccc1	-4.6%	u	-10.3%	-9.6	u
COc1ccc(S(=O)(=O)N(C)c2ccc(C(=O)N3CCCC3)cc2)cc1OC	-2.4%	u	-3.7%	-9.4	-23.0%
COc1ccc(-c2cc3nc(-c4ccccc4)cc(N4CCN(C(=O)c5ccccc5)CC4)n3n2)cc1	-9.9%	4.11µM*	-19.2%	31.7	14.6µM*
CCc1ccccc1NC(=O)C1CCN(S(=O)(=O)c2cn(C)cn2)CC1	x	-9.4%	x	x	-1.1%
CCCCCC(=O)N1C[C@@H](O)[C@H](n2cc(-c3ccc(F)cc3)nn2)C[C@@H]1c1ccc(Cl)cc1	-24.1%	14.6µM*	u	-56.5*	16.4µM*
CC(C)Cn1c(-c2ccccc2Cl)nc2ccccc21	x	16.4µM*	x	x	u
O=C(CCCNc1ccccc1)N/N=C/c1cccs1	-3.1%	-19.3%	0.1%	17.1	-5.2%
COc1cc(NS(=O)(=O)c2ccc(NC(=S)NC(=O)c3sc4ccccc4c3Cl)cc2)nc(OC)n1	-1.3%	-17.7%	4.9%	36.8	7.4%
COc1ccccc1C1CN(CC(=O)N2CCC(N3CCOCC3)CC2)Cc2ccccc2O1 (stereo unspecified)	x	-27.1%	x	x	6.8%[9.04 µM]
Cn1c(-c2cccs2)nc2ccccc21	-0.1%	u	0.2%	-5.0	-1.8%
COc1cc([N+](=O)[O-])cc(/C=C2/SC(=S)N(Cc3ccccc3)C2=O)c1O	0.1%	7.31µM*	-7.4%	3.3	16.4µM*
CC(C)(C)c1ccc(OCCC(=O)Nc2cccc(S(=O)(=O)N3CCOCC3)c2)cc1	-2.6%	u	u	14.7	u
CCCn1c(C2CCCN2c2nc(C)cs2)nc2cc(Cl)c(Cl)cc21 (stereo unspecified)	-2.5%	u	-1.3%	1.3	u
